Screens: PubChem, The Scripps Research Institute Molecular Screening Center
Shown are actives, neighbours in structure and some others; about 4.1% of the full set was active somewhere.
hcDAF12 agonist = H. contortus DAF-12 activation, primary screen | HEK293 hcDAF-12 lit1-tk-luc reporter, luminescence; 0% DMSO, 100% Δ7-dafachronic acid | activation, % at 6.8 µM | 370,000 compounds, 1.4% hits | AID 652067;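 active = activation above the mean of all tested compounds plus 3 SD, cut at about 5.5% in these data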;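 note: 100% = response to 3 µM Δ7-dafachronic acid high control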
DAX1 inh-1 = blocks DAX1 repression of SF-1 activated StAR promoter | HEK293T StAR-luciferase reporter, SF-1/DAX-1 repression relief | inhibition, % at 6.8 µM | 370,000 compounds, 1.1% hits | AID 652010;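 active = inhibition above the mean over all tested compounds plus 3 SD, cut at about 3.6% in these data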;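 note: 0% = DAX-1 cells with DMSO and 100% = cells lacking DAX-1 with DMSO; higher inhibition means more luminescence from relief of DAX-1 repression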
hgDAF-12 ag = hgDAF-12 agonism, primary luciferase screen; HEK293 GAL4-hgDAF12 UAS-luciferase reporter, agonist luminescence; normalized to butyrate control; activation, % at 6.8 µM; 370,000 compounds, 1.8% hits; AID 687014;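 active = activation above a cutoff set at the mean of all screened compounds plus 3 SD, cut at about 10% in these data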;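 note: 0% = DMSO wells and 100% = sodium butyrate wells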
DAX1 inh-2 = inhibitors of human orphan nuclear receptor DAX1 (NR0B1); P51843; HEK293 Gal4-DAX1 luciferase reporter, luminescence; inhibition, % at 6.75 µM; 340,000 compounds, 0.99% hits;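 active = inhibition above the mean over all tested compounds plus 3 SD, cut at about 4.2% in these data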;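 note: 0% = DAX1-transfected cells with DMSO and 100% = empty-vector control cells with DMSO; inhibition shows as a rise in luminescence from relieved DAX1 repression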
Target sequence (P51843 207-470 limits assumed): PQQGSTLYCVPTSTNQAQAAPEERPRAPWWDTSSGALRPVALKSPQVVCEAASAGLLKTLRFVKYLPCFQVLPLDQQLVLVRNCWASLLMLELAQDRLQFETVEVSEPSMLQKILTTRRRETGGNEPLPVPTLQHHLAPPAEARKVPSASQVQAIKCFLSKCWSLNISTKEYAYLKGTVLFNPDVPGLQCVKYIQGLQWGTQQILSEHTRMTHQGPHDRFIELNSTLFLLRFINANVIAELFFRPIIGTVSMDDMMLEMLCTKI
ssDAF-12 act = S. stercoralis DAF-12 activation, primary screen; HEK293 ssDAF-12/GRIP1 lit1-tk-luc reporter, luminescence; % of 3 µM dafachronic acid response; activation, % at 6.8 µM; 370,000 compounds, 1% hits; AID 652126;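 active = activation above the mean over all tested compounds plus 3 SD, cut at about 0.9% in these data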;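 note: 0% = DMSO-only wells and 100% = 3 µM delta7-dafachronic acid wells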
Active calls of the source: *; x = not tested or not shown.

SMILES | hcDAF12 agonist | DAX1 inh-1 | hgDAF-12 ag | DAX1 inh-2 | ssDAF-12 act
Cc1cc(C)c2c(=O)[nH][nH]c2n1 | 0 | 0 | 0 | 1 | -1
COc1ccc(CCCC(=O)Nc2ccccc2F)cc1 | 0 | 1 | 8 | 0 | -1
O=C(Nc1cc(Br)ccc1O)c1cc(-c2ccc3c(c2)OCO3)on1 | 5 | 0 | 5 | 5.7* | 0
O=c1[nH]ncn1-c1ccc(Br)cc1 | -1 | 0 | -2 | 5.2* | -1
S=c1[nH]nc(-c2cc3c(s2)-c2ccccc2CC3)o1 | 4 | 0 | 6 | 2 | 0
C[C@@H]1COc2cc(Br)ccc2S(=O)(=O)N1Cc1cn(CCC2OCCCO2)nn1 | -2 | 0 | -4 | x | -2
O=C(N/N=C/c1ccc(Cl)cc1Cl)c1n[nH]c2c1CCCC2 | 0 | 1 | 2 | 0 | -1
O=c1c2ccccc2[nH]n1[C@@H](Cc1ccccc1)Cn1cc(-c2ccc(-c3ccccc3)cc2)nn1 | -3 | 0 | 3 | x | -2
CC(=O)C1=C(C)N(c2ccccc2)C(=O)C1(NS(=O)(=O)c1ccc(N)cc1)C(F)(F)F (stereo unspecified) | 5.6* | 1 | 3 | 1 | 1.5*
O=C(Cn1nc(-c2ccccc2)c2ccccc21)Oc1ccccc1 | 0 | x | -3 | x | -1
CCOn1c(=O)c(-c2cccs2)[n+]([O-])c2ccccc21 | 1 | -1 | 0 | 5.2* | -1
Cc1oc(-c2ccc(Cl)cc2)cc1C(=O)O | 1 | 1 | 3 | 5.5* | 0
Cc1ccc(/C=C/C(=O)c2ccccc2O)cc1 | -2 | 0 | 1 | 3 | -1
CC(=O)Nc1ccccc1OCC(=O)NCC(F)(F)F | 0 | -1 | 1 | 4 | -1
COC(=O)C1CN(Cc2cn(Cc3ccc(F)cc3)nn2)CCS(=O)(=O)N1Cc1ccccc1 (stereo unspecified) | -1 | -1 | -2 | x | -2
Cc1ccc(S(=O)(=O)N(C)CC(=O)N2CCN(Cc3ccccc3)CC2)cc1 | 1 | -1 | -2 | 5.0* | -1
Cn1nccc1C(=O)Nc1sc2c(c1C#N)CCCC2 | 1 | 4.3* | 7 | 0 | -1
CCOc1ccc2nc(C(C)O)[nH]c2c1 (stereo unspecified) | 0 | 0 | 1 | 4 | 0
O=C(NNC(=O)C1CC=CCC1)c1ccccc1Br (stereo unspecified) | 0 | 0 | 1 | 3 | -1
C=CCOc1ccc(/C=C(\C#N)C(=O)Nc2ccccn2)cc1OC | -1 | 0 | -1 | 4.7* | -1
Cc1ccccc1NC(=O)/C=C/c1cccs1 | 2 | 3 | 13* | 0 | -1
CC(OC(=O)Cc1n[nH]c(=O)c2ccccc12)C(=O)Nc1ccc(F)cc1Cl (stereo unspecified) | 0 | 1 | 2 | 0 | -2
Cc1ccc(-c2cc(-c3nnc(SCC(=O)N4c5ccccc5Sc5ccccc54)n3N)[nH]n2)cc1 | -3 | -2 | 0 | x | -1
Cc1cc(C)nc(SCC(=O)N2CCc3ccccc32)n1 | 0 | 4.3* | 4 | 1 | 0
COc1ccc(-c2noc(C3CCCN(C(=O)c4ccc(C)cc4)C3)n2)cc1 (stereo unspecified) | -2 | 0 | 0 | 0 | -2
SMILES | hcDAF12 agonist | DAX1 inh-1 | hgDAF-12 ag | DAX1 inh-2 | ssDAF-12 act
OC(COc1ccc2ccccc2c1Cl)CN1CCOCC1 (stereo unspecified) | 1 | 2 | 12* | 2 | -1
COc1ccccc1CCNC(=O)c1ccccc1SCC(=O)N1CCCC1 | -1 | -1 | 0 | 0 | -2
C/C(=N\NC(=S)NC1CCCCC1)c1ccc(Cl)c(Cl)c1 | -1 | 0 | -2 | 25* | -2
C=CCC[C@H](CCCCC)OC(=O)/C=C/[C@@H](O)[C@H](O)C[C@@H](O)CC=C | 0 | -2 | 0 | x | -1
Clc1ccc(-n2nnnc2-c2cnc3ccc(Cl)cc3c2-c2ccccc2)cc1 | -1 | 0 | 1 | 6.2* | -1
COc1cccc(C2c3[nH]c4ccccc4c3C[C@H]3C(=O)N(c4ccccc4C(=O)NCCCN4CCOCC4)C(=O)N23)c1 (stereo partly specified) | 5.7* | -1 | -1 | -1 | -1
Cc1[nH]nc(SCC(=O)NC(C)c2ccccc2)c1[N+](=O)[O-] (stereo unspecified) | -2 | 0 | 2 | 4.3* | -2
O=C(CCCc1cccs1)Nc1nc2c(s1)CCCC2 | 4 | 2 | 5 | 4 | 1.0*
Cc1cc(C(=O)CSc2nn(-c3ccccc3)c(=S)s2)c(C)n1Cc1ccco1 | -2 | -1 | -5 | -3 | -2
O=C(Nc1ccc(Cl)cc1Cl)O[C@@H]1CC[C@@]23CCCN2C(=O)CCC[C@H]3C1 | -1 | x | 0 | x | -2
CC(=O)Nc1sc2c(c1-c1nc3ccccc3s1)CCN(C(C)=O)C2 | 6.2* | x | 7 | x | 0
COC1c2ccccc2C(=O)N1CCc1ccc(Cl)cc1 (stereo unspecified) | 0 | 0 | 6 | 1 | -1
COc1ccc(S(=O)(=O)NC2CCN(C#N)CC2)cc1 | 1 | x | -1 | x | -2
Nc1c(-c2ccccc2)cnn1-c1ccc(C(=O)O)cc1 | 3 | 2 | 12* | 0 | 0
Clc1ccc(-c2nnc(-c3ccccc3)nc2-c2c[nH]c3ccccc23)cc1 | 4 | 0 | 6 | 1 | 1.6*
CCCc1cc(C(=O)NNC(=S)Nc2cccc(C)c2)cs1 | 0 | 2 | 11* | 0 | 0
O=C(CCc1nc2ccccc2c(=O)[nH]1)NNC(=O)COc1ccccc1Cl | -2 | 1 | -3 | 1 | -1
CC(=O)c1sc(N/N=C/c2cccc([N+](=O)[O-])c2)nc1C | -1 | 0 | 0 | 0 | -1
c1coc(-c2nn3c(-c4ccco4)nnc3s2)c1 | -1 | 0 | -1 | -1 | 0
Fc1cccc(-c2cc3nc4c(c(NCc5ccco5)n3n2)CCCC4)c1 | 3 | 4.2* | 11* | 3 | 0
O=[N+]([O-])c1ccc(N/N=C/c2cccs2)nc1 | 3 | 1 | 11* | 6.0* | -1
Cc1cccc(-c2cccc3c4c([nH]c23)[C@@H]2C[C@H](N(C)C(=O)C3CCCCC3)[C@H]([C@H](C)O)CN2CC4)c1 | 2 | 0 | -3 | x | -1
c1coc(-c2nc(-c3ccncc3)no2)c1 | 4 | 1 | 13* | 1 | 1.7*
O=[N+]([O-])c1ccc(NN=CCCc2ccccc2)nc1 | 1 | 1 | 13* | 1 | 0
COC(=O)[C@@]12CCCCC3=C1N(CCC3)C(=O)[C@H]2CC(=O)N1CCN(C(=O)c2ccco2)CC1 | 0 | 0 | 1 | x | -1
CC1(NC(=O)Nc2cccc3ccccc23)CCS(=O)(=O)C1 (stereo unspecified) | 0 | 0 | 0 | 0 | -1
COc1ccc(C(=O)CSc2nccn2C)cc1 | 2 | 1 | 12* | 4 | 0
